Molecules are shown by their SMILES. Results filed as inconclusive are left out. The source made the active and inactive calls. Calls follow the shape of the dose curve; as a rule, active = well fitted cell-killing curve with a large enough effect; inconclusive = small, poorly fitted or top-dose-only effect, or effect the other way; inactive = no such curve, though single readings can be large or run the other way.
Potency is read from the fitted curve at half-maximal effect.

A short description of this experiment: Quantitative High-Throughput drug screen in 47 multiple myeloma cell lines against the NCATS MIPE library collection: PCM6_Riken cell viability assay (AID 1919870). Also: nearly all actives have a fitted effect of over 30% in size. To be noted: CellTiter-Glo ATP, 48 h; series mostly up to 45.8 µM; viability (% of control): at the top concentration. The text has this:
PI: Beverly A. Mock Ph.D.
Laboratory of Cancer Biology and Genetics,
Center for Cancer Research, National Cancer Institute,
National Institute of Health, Bethesda, Maryland
Drug resistance and disease progression are common in multiple myeloma (MM) patients, underscoring the need for new therapeutic combinations. […] We hypothesized that effective combinations would reduce MYC expression and enhance p16 activity. […] These preclinical data identify potentially useful drug combinations for evaluation in drug-resistant MM and reveal potential mechanisms of combined drug sensitivity.
Described herein is the primary MIPE qHTS used to cherrypick compounds. Validated compounds were then further tested for potential synergistic activiy.
[1] Peat TJ, Gaikwad SM, Dubois W, Gyabaah-Kessie N, Zhang S, Gorjifard S, Phyo Z, Andres M, Hughitt VK, Simpson RM, Miller MA, Girvin AT, Taylor A, Williams D, D'Antonio N, Zhang Y, Rajagopalan A, Flietner E, Wilson K, Zhang X, Shinn P, Klumpp-Thomas C, McKnight C, Itkin Z, Chen L, Kazandijian D, Zhang J, Michalowski AM, Simmons JK, Keats J, Thomas CJ, Mock BA. Drug combinations identified by high-throughput screening promote cell cycle transition and upregulate Smad pathways in myeloma. Cancer Lett. 2023 Aug 1;568:216284. doi: 10.1016/j.canlet.2023.216284. Epub 2023 Jun 24. PMID: 37356470; PMCID: PMC10408729.
SEQUENCE No. (e.g., 1, 2, 3, etc.); […] (e.g., Cells, Incubation, Reagent, etc.); VALUE and DESCRIPTION.
1; Cells; 5 uL; white, solid bottom 1536-well Greiner assay plate.
2; Compounds; 23 nL; Kalypsis pin tool (Wako USA) equipped with a 1536-well pin head to transfer to the assay plates.
3; Incubation; 48 hours; 37C incubation.
4; Reagent;5uL; CellTiter Glo (Promega).
5; Detector; 425V; Luminescence; Viewlux PerkinElmer.
NOTES (numbers refer to Sequence numbers above)
1. The cell-based screening methods employed in this study were like those previously published. Briefly, the corresponding myeloma cell lines were screened in 1,536-well plates with 500 cells, 5-uL per well for inhibition of cell viability (assessed by measuring ATP levels with CellTiterGlo).
2. NCATS MIPE 4.0 library of approved and investigational drugs were added using the Kalypsis pin tool. Wells treated with DMSO only for 100% viability and media only for 0% viability were used as controls.
3. The assay plates were covered and incubated for 48 hours in a 37C, 5% CO2 incubator with controlled humidity.
4. After 48 hours, CellTilter-GloTM luminescent substrate mix (Promega) reagent was added to the assay plate and plates we incubated for 5 min at room temperature.
5. Signal was measured as median relative luminescence units on a ViewLux (PerkinElmer) multiplate reader.
[1] Heske CM, Davis MI, Baumgart JT, Wilson K, Gormally MV, Chen L, Zhang X, Ceribelli M, Duveau DY, Guha R, Ferrer M, Arnaldez FI, Ji J, Tran HL, Zhang Y, Mendoza A, Helman LJ, Thomas CJ. Matrix Screen Identifies Synergistic Combination of PARP Inhibitors and Nicotinamide Phosphoribosyltransferase (NAMPT) Inhibitors in Ewing Sarcoma. Clin Cancer Res. 2017 Dec 1;23(23):7301-7311. doi: 10.1158/1078-0432.CCR-17-1121. Epub 2017 Sep 12. PMID: 28899971; PMCID: PMC6636827.
On the technique in general: ATP-based viability assays read luminescence as a measure of living cells.
For `O=C(O)Cc1cccc(OCCCN(Cc2cccc(C(F)(F)F)c2Cl)CC(c2ccccc2)c2ccccc2)c1`, the Potency was 18.7 µM (active). With `Cc1cccc(Nc2nc(N[C@@H]3CCCC[C@H]3N)ncc2C(N)=O)c1`, the Potency was 7.43 µM (active). Still for that read-out and setting: the result for `Nc1ncnc2c1ncn2[C@@H]1O[C@H](CO)[C@@H](O)[C@@H]1O` reads 1.18 µM (active). On the same count and under the same terms, as for `CC(C)c1c(C(=O)Nc2ccccc2)c(-c2ccccc2)c(-c2ccc(F)cc2)n1CC[C@H](O)C[C@@H](O)CC(=O)O`, the figure is 16.6 µM (active).

Regarding `Cc1ccc2c(c1)C(=O)[C@]1(O)CCN(c3ccccc3)C1=N2`, the “viability (% of control)” value was 119% (inactive). Take `CN1CCN(c2cccc(Nc3nc4c(-c5ccc(S(C)(=O)=O)cc5)cccn4n3)c2)CC1`: the Potency was 7.43 µM (active). The same measure, in the same setting: as for `NC(=O)c1noc([C@H](CCCC2CCCCC2)CC(=O)NO)n1`, the figure is 16.6 µM (active). On the same count and under the same terms, the result for `OC1CCC(Nc2ncc3nc(Nc4c(F)cc(F)cc4F)n([C@@H]4CCOC4)c3n2)CC1` (stereo not given in full) reads 18.7 µM (active); that for `CCCCc1ccc(NS(=O)(=O)c2ccc(C)c(C(=O)N3CCN(c4cccc(C)c4C)CC3)c2)cc1`, 26.4 µM (active). Still for that read-out and setting: as for `CNC1CCC(N(Cc2cccc(-c3ccncc3)c2)C(=O)c2sc3ccccc3c2Cl)CC1` (stereo not given), the figure is 8.33 µM (active); as for `N#CC(c1ccc(Cl)cc1)c1c(Cl)cc(-n2ncc(=O)[nH]c2=O)cc1Cl` (stereo not given), 23.5 µM (active). Regarding `COc1ccc(-c2cc3nccn3c(Nc3ncccc3C(N)=O)n2)cc1OC`, the Potency was 0.264 µM (active). The same measure, in the same setting: as for `CC(C)(CO)[C@@H](O)C(=O)NCCC(=O)O`, the figure is 16.6 µM (active); as for `Cn1c(=O)c(-c2c(Cl)cccc2Cl)cc2cnc(Nc3cccc(C(=O)O)c3)nc21`, 0.0469 µM (active). `CCCCC[C@H](O)C=C[C@H]1[C@H](O)CC(=O)[C@H]1CCCCCCC(=O)O`: the “viability (% of control)” value is 124% (inactive).

`CCOC(=O)N1c2ccc(C(F)(F)F)cc2[C@@H](N(Cc2cc(C(F)(F)F)cc(C(F)(F)F)c2)C(=O)OC)C[C@H]1CC`: the “viability (% of control)” value is 80.7% (inactive). Turning to `Cc1ccc(C(=O)N(CCCN)[C@@H](c2oc3cc(Cl)ccc3c(=O)c2Cc2ccccc2)C(C)C)cc1`, the Potency was 9.35 µM (active). The same measure, in the same setting: the result for `Cc1nc(NC(=O)N2CCC[C@@H]2C(N)=O)sc1-c1csc(C(C)(C)C)n1` reads 4.69 µM (active); that for `COc1ccc2c(c1)c(C1=C(c3c[nH]c4ccccc34)C(=O)NC1=O)cn2CCCN(C)C`, 23.5 µM (active). Turning to `CC(=O)OCC(=O)[C@@]1(O)CC[C@H]2[C@@H]3CCC4=CC(=O)C=C[C@]4(C)[C@@H]3[C@@H](O)C[C@@]21C`, the “viability (% of control)” value is 103% (inactive). As for `Cc1ccc(NC(=O)c2ccc(CN3CCN(C)CC3)cc2)cc1Nc1nc(-c2cccnc2)cs1`, the Potency was 4.18 µM (active). For `CC(=O)OCC(=O)[C@@]12OC(C)(C)O[C@H]1C[C@H]1[C@@H]3C[C@H](F)C4=CC(=O)C=C[C@]4(C)[C@@]3(F)[C@@H](O)C[C@@]12C`, the “viability (% of control)” value was 103% (inactive).

In the case of `CCC[C@H](N[C@@H](C)C(=O)N1[C@@H]2CCCC[C@H]2C[C@H]1C(=O)O)C(=O)OCC`, the “viability (% of control)” value is 101% (inactive). For the compound `O=C(NC[C@H](O)CO)c1ccncc1Nc1ccc(I)cc1F`, the Potency is 16.6 µM (active).

`CN1N=C(N)c2cn([C@@H]3O[C@H](COP(=O)(O)O)[C@@H](O)[C@@H]3O)c3ncnc1c23`: the Potency was 1.05 µM (active). On the same count and under the same terms, the result for `Clc1ccc(C2(c3ccc(-c4cn[nH]c4)cc3)CCNCC2)cc1` reads 6.62 µM (active). Take `COc1ccc2c(c1)CC[C@H]1[C@@H]2CC[C@]2(C)[C@@H](NCCCCCCN3C(=O)C=CC3=O)CC[C@H]12`: the “viability (% of control)” value is 124% (inactive).

Take `O=C(O)c1ccc(O)c2ncc(N3CCOCC3)cc12`: the “viability (% of control)” value is 117% (inactive).

On to `O=C(c1ccc(C=Cc2n[nH]c3ccccc23)cc1)N1CCNCC1`, for which the Potency is 16.6 µM (active). Turning to `C[C@@H]1[C@H](O)[C@@H](C)C=CC=CC=CC=CC=CC=CC=C[C@H](O[C@@H]2O[C@H](C)[C@H](O)[C@H](N)[C@@H]2O)C[C@@H]2O[C@](O)(C[C@@H](O)C[C@@H](O)[C@H](O)CC[C@@H](O)C[C@@H](O)CC(=O)O[C@H]1C)C[C@H](O)[C@@H]2C(=O)O`, the Potency is 3.32 µM (active). On to `Nc1ccn([C@@H]2O[C@H](CO)[C@@H](O)[C@H]2O)c(=O)n1`, for which the “viability (% of control)” value is 81.6% (inactive). Turning to `C[C@@H](N)c1ccc(C(=O)Nc2ccnc3[nH]ccc23)cc1`, the Potency is 16.6 µM (active). `OC(c1cc(C(F)(F)F)nc2c(C(F)(F)F)cccc12)C1CCCCN1` (stereo not given): the Potency is 13.2 µM (active). As to `CN[C@@H]1[C@@H](O)[C@@H](O[C@@H]2[C@@H](O)[C@H](O[C@H]3O[C@H](CN)[C@@H](O)[C@H](O)[C@@H]3O)[C@@H](N)C[C@@H]2NC(=O)[C@@H](O)CN)OC[C@]1(C)O`, the “viability (% of control)” value is 124% (inactive).

As for `C[C@@H]1O[C@@H](O[C@H]2CC[C@@]3(C)[C@H](CC[C@@H]4[C@H]3C[C@@H](O)[C@]3(C)[C@@H](C5=CC(=O)OC5)CC[C@]43O)C2)C[C@H](O)[C@@H]1O[C@H]1C[C@H](O)[C@H](O[C@H]2C[C@H](O)[C@@H](O)[C@@H](C)O2)[C@H](C)O1` (stereo in doubt), the Potency is 0.108 µM (active). On the same count and under the same terms, as for `O=c1[nH]nc(OCCCc2ccc(Cl)cc2)c(NCc2cccnc2)c1Br`, the figure is 4.69 µM (active). The same measure, in the same setting: the result for `COc1cc(F)c(C(C)C)cc1-c1ccc(C(F)(F)F)cc1CN1C(=O)O[C@H](c2cc(C(F)(F)F)cc(C(F)(F)F)c2)[C@@H]1C` reads 23.5 µM (active); that for `Fc1ccc(C(c2ccc(F)cc2)N2CCN(CC=Cc3ccccc3)CC2)cc1`, 5.9 µM (active); that for `OCCn1cc(-c2ccc3c(c2)CCC3=NO)c(-c2ccncc2)n1`, 20.9 µM (active).

Regarding `CCCCC(C=O)NC(=O)C(CC(C)C)NC(=O)OCc1ccccc1` (stereo not given), the “viability (% of control)” value is 101% (inactive).
